Data taken from the supplement of paper PMC10849652.
About 8,800 targets were measured; listed, in parts, are those with a hit and a random draw of the rest. About 0.5% of all pairs of compound and target were hits.

How the values were obtained:
Test in all cases: log2 fold change, soluble protein after heating vs DMSO (PISA); higher = thermal stabilisation; K562 lysate, 10 uM; active = over 0.2 and 3.5 SD of the protein, either way, in both replicates (recomputed)
erlotinib = compound: C#Cc1cccc(Nc2ncnc3cc(OCCOC)c(OCCOC)cc23)c1 [erlotinib]
Summary of the method: (§1)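 K562 pellets were dounce-homogenised in PBS pH 7.4 containing 1 mM MgCl2, and the crude extract, at 1 mg/mL protein, was exposed to 10 μM compound for 30 min. Aliquots were heated for 3 min across 48°C-58°C, pooled, brought to 0.5% NP-40 at 4°C and spun at 21,000xg for 90 min, with the supernatant taken as soluble protein. TMTpro 16plex LC-MS/MS with equalised channel sums quantified that protein. Values are log-two fold changes in thermal stability relative to solvent controls, taken from duplicates.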

[1] = compound: C/C(=N\NC(=O)C1=CC(=CC=C1)S(=O)(=O)N2CCOCC2)/C3=C(C=CC(=C3)Cl)O
Summary of the method: as §1

[2] = compound: C1=CC(=CC=C1C2=NC3=C(N2)C=C(C=C3)C(=O)N)OC4=CC=C(C=C4)Cl
Summary of the method: as §1

[3] = compound: C1=CC2=C(C=CC(=C2)/C=C\3/C(=O)NC(=NCC4=CC=CS4)S3)N=C1
Summary of the method: as §1

[4] = compound: C1=CC2=NC=CN=C2C=C1/C=C/3\C(=O)NC(=O)S3
Summary of the method: as §1

[5] = compound: C1=CC=C(C=C1)C2=NC(=C(N2)C3=CC=NC=C3)C4=CC(=C(C=C4)Cl)O
Summary of the method: as §1

[6] = compound: C1=CC=C2C(=C1)C3=NNC4=CC=CC(=C43)C2=O
Summary of the method: as §1

[7] = compound: C1CCN(C1)C(=O)NC2=CC=CC(=C2)NC3=NC=C(C(=N3)NCCC4=CN=CN4)Br
Summary of the method: as §1

[8] = compound: C1CN(CCC1(CC2=CC=C(C=C2)Cl)N)C3=NC=NC4=C3C=CN4
Summary of the method: as §1

IRAK-1-4 Inhibitor I = compound: C1COCCN1CCN2C3=CC=CC=C3N=C2NC(=O)C4=CC(=CC=C4)[N+](=O)[O-] [IRAK-1-4 Inhibitor I]
Summary of the method: as §1

Measured: log2 fold change

ACYP1 (UniProt P07311)
Sequence of UniProt P07311 (P07311 whole entry, looked up): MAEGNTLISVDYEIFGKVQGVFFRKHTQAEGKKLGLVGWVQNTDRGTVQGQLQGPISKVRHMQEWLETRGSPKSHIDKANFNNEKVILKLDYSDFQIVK
inactive: erlotinib -0.032 | [1] 0.028 | [2] -0.007 | [3] -0.02 | [4] -0.008 | [5] -0.017 | [6] -0.01 | [7] 0.024 | [8] -0.004 | IRAK-1-4 Inhibitor I 0.013

ABRACL (UniProt Q9P1F3)
Sequence of UniProt Q9P1F3 (Q9P1F3 whole entry, looked up): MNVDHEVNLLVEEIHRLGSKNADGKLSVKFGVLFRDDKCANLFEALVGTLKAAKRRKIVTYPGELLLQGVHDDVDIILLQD
inactive: erlotinib -0.013 | [2] 0.056 | [4] 0.103

ANKRD44 isoform 2 (UniProt Q8N8A2)
inactive: erlotinib -0.034 | [1] -0.035 | [2] 0.002 | [3] -0.083 | [4] -0.016 | [6] -0.257 | [7] -0.059 | [8] -0.032

ACVR1 (UniProt Q04771)
inactive: [4] 0.074

ACAT1, A0A5F9ZHJ0
inactive: [5] -0.128 | IRAK-1-4 Inhibitor I 0.075

ALDH1L2 (UniProt Q3SY69)
inactive: erlotinib 0.005 | [1] 0.025 | [2] 0.011 | [3] 0.037 | [4] -0.02 | [5] -0.004 | [6] -0.064 | [7] -0.018 | [8] 0.024 | IRAK-1-4 Inhibitor I -0.011

ALDH18A1 isoform 2 (UniProt P54886)
Sequence of UniProt P54886 (P54886 whole entry, looked up): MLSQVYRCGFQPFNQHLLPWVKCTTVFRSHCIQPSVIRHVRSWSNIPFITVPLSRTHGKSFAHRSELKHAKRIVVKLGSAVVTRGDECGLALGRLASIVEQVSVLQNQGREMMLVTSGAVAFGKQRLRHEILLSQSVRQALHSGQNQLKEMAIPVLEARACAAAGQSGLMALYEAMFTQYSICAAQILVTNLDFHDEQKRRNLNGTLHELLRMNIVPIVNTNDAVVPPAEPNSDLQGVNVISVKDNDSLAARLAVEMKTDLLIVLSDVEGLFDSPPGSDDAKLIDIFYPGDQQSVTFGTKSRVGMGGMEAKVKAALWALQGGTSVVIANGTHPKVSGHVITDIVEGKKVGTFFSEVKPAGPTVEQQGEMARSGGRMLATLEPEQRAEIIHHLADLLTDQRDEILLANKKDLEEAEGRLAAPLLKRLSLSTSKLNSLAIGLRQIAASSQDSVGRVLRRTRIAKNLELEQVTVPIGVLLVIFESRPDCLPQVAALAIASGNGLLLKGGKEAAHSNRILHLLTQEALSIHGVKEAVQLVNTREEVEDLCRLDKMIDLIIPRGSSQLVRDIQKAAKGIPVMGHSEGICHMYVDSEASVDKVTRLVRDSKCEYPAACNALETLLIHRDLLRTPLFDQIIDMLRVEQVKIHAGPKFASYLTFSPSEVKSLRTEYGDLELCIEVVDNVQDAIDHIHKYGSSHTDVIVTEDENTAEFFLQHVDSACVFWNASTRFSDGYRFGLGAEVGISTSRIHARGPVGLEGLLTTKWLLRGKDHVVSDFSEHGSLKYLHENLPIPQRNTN
inactive: [1] -0.298 | [3] -0.142 | [5] 0.092 | [6] -0.05 | IRAK-1-4 Inhibitor I 0.046

ALKBH7 (UniProt Q9BT30)
inactive: erlotinib -0.169 | [2] -0.02 | [5] 0 | [7] -0.033 | [8] 0.027 | IRAK-1-4 Inhibitor I -0.04

ANP32E isoform 3 (UniProt Q9BTT0)
inactive: [1] -0.079 | [3] -0.002 | [4] -0.011 | [6] 0.012 | [7] 0.075 | [8] -0.01

ANKRD30A (UniProt Q9BXX3)
Sequence of UniProt Q9BXX3 (Q9BXX3 whole entry, looked up): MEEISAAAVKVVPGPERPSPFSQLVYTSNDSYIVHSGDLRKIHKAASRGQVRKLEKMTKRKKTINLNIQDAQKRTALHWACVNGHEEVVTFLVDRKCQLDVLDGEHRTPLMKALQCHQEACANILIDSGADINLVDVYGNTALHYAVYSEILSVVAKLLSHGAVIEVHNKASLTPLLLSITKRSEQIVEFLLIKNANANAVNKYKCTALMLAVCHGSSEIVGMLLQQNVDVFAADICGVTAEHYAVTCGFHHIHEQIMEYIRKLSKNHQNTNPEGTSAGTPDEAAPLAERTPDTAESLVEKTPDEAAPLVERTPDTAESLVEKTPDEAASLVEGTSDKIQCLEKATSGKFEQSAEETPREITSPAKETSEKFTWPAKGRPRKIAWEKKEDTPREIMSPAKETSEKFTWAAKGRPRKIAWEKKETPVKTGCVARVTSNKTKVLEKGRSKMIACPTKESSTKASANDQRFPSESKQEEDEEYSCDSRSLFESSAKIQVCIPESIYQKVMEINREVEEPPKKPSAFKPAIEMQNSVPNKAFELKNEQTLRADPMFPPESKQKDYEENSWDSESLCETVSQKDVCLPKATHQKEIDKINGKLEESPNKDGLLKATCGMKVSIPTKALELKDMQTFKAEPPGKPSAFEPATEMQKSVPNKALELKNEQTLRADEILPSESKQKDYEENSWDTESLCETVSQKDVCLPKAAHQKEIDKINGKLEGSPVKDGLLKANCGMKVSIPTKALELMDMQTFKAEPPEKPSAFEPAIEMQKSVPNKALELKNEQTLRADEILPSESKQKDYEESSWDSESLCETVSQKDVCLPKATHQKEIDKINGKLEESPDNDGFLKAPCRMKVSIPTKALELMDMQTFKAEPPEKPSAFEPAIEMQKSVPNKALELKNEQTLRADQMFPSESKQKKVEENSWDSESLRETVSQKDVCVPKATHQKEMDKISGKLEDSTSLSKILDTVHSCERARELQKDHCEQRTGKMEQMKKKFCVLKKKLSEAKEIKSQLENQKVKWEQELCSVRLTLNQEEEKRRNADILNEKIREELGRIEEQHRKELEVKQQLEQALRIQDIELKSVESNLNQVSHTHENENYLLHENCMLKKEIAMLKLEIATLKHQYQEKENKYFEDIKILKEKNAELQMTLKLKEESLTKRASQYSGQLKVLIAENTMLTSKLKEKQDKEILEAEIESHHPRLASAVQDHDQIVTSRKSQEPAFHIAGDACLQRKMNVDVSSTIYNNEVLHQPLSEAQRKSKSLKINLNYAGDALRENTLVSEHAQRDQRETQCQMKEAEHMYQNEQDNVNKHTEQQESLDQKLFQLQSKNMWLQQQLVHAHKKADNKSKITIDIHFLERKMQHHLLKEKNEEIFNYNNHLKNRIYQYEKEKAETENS
inactive: [4] 0.035 | [5] -0.06 | [7] 0.415 | [8] 0.144 | IRAK-1-4 Inhibitor I -0.176

AGPAT2 (UniProt O15120)
inactive: erlotinib -0.032 | [1] -0.064 | [2] 0.013 | [3] 0.245 | [5] -0.114 | [6] 0.024 | [7] -0.038 | [8] 0.069 | IRAK-1-4 Inhibitor I -0.027

ABI1 isoform 6 (UniProt Q8IZP0)
inactive: [7] -0.167 | [8] 0.213

ACLY isoform 2 (UniProt P53396)
Sequence of UniProt P53396 (P53396 whole entry, looked up): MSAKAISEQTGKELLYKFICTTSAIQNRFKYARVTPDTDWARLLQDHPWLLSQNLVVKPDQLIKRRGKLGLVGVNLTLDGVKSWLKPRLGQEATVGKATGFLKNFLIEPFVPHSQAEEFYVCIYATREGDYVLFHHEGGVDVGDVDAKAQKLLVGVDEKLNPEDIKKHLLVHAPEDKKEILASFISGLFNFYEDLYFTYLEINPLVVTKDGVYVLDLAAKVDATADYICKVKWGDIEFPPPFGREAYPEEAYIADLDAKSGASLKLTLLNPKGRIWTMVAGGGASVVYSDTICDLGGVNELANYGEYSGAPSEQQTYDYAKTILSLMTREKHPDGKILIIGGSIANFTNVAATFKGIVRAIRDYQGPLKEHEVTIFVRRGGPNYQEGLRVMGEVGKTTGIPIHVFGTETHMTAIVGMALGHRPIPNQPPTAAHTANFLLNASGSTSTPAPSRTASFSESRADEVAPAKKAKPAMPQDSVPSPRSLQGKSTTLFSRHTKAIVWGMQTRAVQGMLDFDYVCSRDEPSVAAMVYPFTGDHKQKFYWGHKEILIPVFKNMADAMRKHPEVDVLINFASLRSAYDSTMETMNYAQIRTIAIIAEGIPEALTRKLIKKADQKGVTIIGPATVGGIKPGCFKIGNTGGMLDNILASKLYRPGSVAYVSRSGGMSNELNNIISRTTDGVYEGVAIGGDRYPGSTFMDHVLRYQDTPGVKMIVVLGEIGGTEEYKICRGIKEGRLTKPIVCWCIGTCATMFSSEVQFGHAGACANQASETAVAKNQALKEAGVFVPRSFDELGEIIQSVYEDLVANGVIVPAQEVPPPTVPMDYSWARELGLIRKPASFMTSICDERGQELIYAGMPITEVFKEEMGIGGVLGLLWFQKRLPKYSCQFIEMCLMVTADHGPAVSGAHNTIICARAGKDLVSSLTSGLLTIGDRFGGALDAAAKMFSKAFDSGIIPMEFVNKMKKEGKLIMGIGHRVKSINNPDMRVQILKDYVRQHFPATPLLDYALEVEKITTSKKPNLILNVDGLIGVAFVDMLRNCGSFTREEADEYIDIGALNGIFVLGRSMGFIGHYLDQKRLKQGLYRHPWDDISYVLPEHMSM
inactive: [1] -0.122 | [3] 0.002 | [4] -0.018 | [5] 0.012 | [6] -0.034 | [7] -0.027 | [8] -0.029 | IRAK-1-4 Inhibitor I -0.053

ACYP2 (UniProt P14621)
inactive: erlotinib -0.057 | [1] 0.256 | [2] 0.007 | [3] -0.176 | [4] 0.002 | [5] -0.049 | [6] -0.185 | IRAK-1-4 Inhibitor I -0.011

ACTG1 (UniProt K7EM38)
inactive: [7] -0.162 | [8] -0.155

AIMP2 isoform 2 (UniProt Q13155)
inactive: [4] 0.056 | [5] 0.061 | IRAK-1-4 Inhibitor I 0.006

ASPH (UniProt Q12797)
inactive: erlotinib 0.003 | [1] -0.028 | [2] -0.013 | [3] 0.075 | [4] -0.011 | [5] 0.006 | [6] -0.022 | [7] -0.011 | [8] 0.01 | IRAK-1-4 Inhibitor I -0.016

ANXA2 (UniProt H0YL33)
inactive: erlotinib -0.153 | [2] 0.088 | [4] -0.108 | [5] -0.027 | IRAK-1-4 Inhibitor I -0.031

AP5B1 (UniProt Q2VPB7)
Sequence of UniProt Q2VPB7 (Q2VPB7 whole entry, looked up): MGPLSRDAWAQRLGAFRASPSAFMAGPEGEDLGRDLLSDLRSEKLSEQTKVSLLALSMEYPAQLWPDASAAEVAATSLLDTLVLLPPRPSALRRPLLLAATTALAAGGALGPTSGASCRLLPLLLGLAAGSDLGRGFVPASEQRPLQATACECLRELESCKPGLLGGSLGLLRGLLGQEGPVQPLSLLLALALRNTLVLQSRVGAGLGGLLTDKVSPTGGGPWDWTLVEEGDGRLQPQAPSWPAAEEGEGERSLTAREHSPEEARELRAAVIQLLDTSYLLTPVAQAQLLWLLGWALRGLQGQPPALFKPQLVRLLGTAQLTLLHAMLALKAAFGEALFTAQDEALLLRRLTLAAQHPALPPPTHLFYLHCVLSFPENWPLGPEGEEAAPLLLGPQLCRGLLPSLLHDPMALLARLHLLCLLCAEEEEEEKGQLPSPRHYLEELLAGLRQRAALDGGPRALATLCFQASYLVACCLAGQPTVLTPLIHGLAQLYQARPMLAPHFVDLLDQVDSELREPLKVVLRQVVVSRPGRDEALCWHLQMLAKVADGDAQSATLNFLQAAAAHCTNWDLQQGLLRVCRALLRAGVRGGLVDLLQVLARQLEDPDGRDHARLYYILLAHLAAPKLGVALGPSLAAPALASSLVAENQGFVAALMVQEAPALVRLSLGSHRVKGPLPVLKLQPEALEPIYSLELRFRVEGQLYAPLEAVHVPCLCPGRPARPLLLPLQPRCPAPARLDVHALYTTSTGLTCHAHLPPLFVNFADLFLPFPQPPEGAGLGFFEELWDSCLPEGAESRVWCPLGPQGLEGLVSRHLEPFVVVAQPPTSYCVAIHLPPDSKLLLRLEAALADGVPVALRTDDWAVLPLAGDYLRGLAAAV
inactive: erlotinib 0.006 | [2] -0.05 | [4] -0.069 | [5] 0.014 | [7] 0.073 | [8] 0.046 | IRAK-1-4 Inhibitor I 0.03

ALDH5A1 isoform 2 (UniProt P51649)
inactive: erlotinib -0.005 | [1] 0.045 | [2] 0.024 | [3] -0.009 | [4] 0.006 | [5] 0.013 | [6] -0.026 | [7] -0.013 | [8] -0.002 | IRAK-1-4 Inhibitor I -0.012

ARHGAP25 isoform 4 (UniProt P42331)
Sequence of UniProt P42331 (P42331 whole entry, looked up): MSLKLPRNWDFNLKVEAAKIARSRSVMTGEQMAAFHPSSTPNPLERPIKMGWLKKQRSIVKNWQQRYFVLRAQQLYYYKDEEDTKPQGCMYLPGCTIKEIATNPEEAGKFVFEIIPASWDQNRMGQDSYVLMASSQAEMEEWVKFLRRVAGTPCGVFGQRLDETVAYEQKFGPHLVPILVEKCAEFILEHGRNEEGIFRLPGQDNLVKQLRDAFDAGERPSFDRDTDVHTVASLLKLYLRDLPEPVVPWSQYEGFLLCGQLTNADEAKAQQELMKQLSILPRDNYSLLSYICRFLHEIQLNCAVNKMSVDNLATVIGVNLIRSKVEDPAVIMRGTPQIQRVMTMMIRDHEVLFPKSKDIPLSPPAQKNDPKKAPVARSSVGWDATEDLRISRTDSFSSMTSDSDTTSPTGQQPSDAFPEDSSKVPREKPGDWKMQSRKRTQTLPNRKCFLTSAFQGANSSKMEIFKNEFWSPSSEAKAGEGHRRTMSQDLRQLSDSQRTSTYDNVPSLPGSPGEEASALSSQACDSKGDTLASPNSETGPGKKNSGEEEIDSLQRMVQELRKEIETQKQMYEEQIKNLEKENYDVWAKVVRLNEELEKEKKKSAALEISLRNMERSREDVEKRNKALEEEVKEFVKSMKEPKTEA
inactive: erlotinib 0.029 | [1] 0.045 | [2] 0.026 | [3] -0.031 | [4] -0.031 | [5] -0.002 | [6] -0.029 | [7] 0.007 | [8] 0.034 | IRAK-1-4 Inhibitor I -0.006

AIF1L (UniProt Q9BQI0)
inactive: erlotinib -0.035 | [2] -0.008 | [4] -0.014 | [5] 0.012 | [7] 0.329 | [8] -0.008 | IRAK-1-4 Inhibitor I -0.049
